Measured values as given in the supplement of paper PMC7411054.
Counter-ions that a name gives are not always drawn.

system: WPMY1-GM130-SQSTM1; assay: lowest phenotypically active concentration; higher = less potent; conditions: treatment time: 24 h
In short: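 After 24 h at 0.3, 1, 3 or 9 µM, with four wells per treatment, fifteen gene-edited A549, HepG2 and WPMY1 reporter lines carrying BFP, GFP and RFP/FusionRed were imaged live. Each well's live-cell features were expressed relative to solvent control wells. Deviation required ≥3 of 4 wells past the 95th percentile of control Euclidean distances, and reproducibility a median replicate Pearson correlation over the 95th percentile of non-replicates. Phenotypic activity rested on both.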

Compared with `Nc1nc(Cl)nc2c1ncn2[C@@H]1O[C@H](CO)[C@@H](O)[C@@H]1F` [clofarabine], `OC[C@H]1O[C@@H](n2cnc3c(NCc4ccco4)ncnc32)[C@H](O)[C@@H]1O` [Kinetin riboside] is 3-fold lower in “lowest phenotypically active concentration” value: 3 µM for the first, 1 µM for the second.

`Cc1nc(Nc2ncc(C(=O)Nc3c(C)cccc3Cl)s2)cc(N2CCN(CCO)CC2)n1` [dasatinib] and `Oc1cccc(-c2nc(N3CCOCC3)c3oc4ncccc4c3n2)c1` [PI 103 hydrochloride] cannot be ordered by “lowest phenotypically active concentration” value: at most 0.3 µM for the first, at most 0.3 µM for the second.

Going from `O=C(NCc1cccc(O)c1)Nc1nc(-c2ccncc2)cs1` [RKI 1447 dihydrochloride] to `Nc1cccc(-c2cc3c(Oc4cccc(O)c4)ncnc3[nH]2)c1`, the “lowest phenotypically active concentration” value rises from at most 0.3 µM to 9 µM.

First: CC(C)n1nc(-c2cc3cc(O)ccc3[nH]2)c2c(N)ncnc21
Second: COc1cccc(-c2cc(F)ccc2[C@H]2Cc3nc(N)nc(C)c3C(=O)N2)n1
The “lowest phenotypically active concentration” value of the first is higher: 1 µM for the first, at most 0.3 µM for the second.

`COc1ccc(-c2ccc3ncc4c(c3c2)n(-c2ccc(N3CCNCC3)c(C(F)(F)F)c2)c(=O)n4C)cn1` and `CCC(=O)N1CCN(c2ccc(-n3c(=O)ccc4cnc5ccc(-c6cnc7ccccc7c6)cc5c43)cc2C(F)(F)F)CC1` [Torin 1] cannot be ordered by “lowest phenotypically active concentration” value: at most 0.3 µM for the first, at most 0.3 µM for the second.

Going from `CC(C)(C)c1cnc(CSc2cnc(NC(=O)C3CCNCC3)s2)o1` to `NC(=O)Nc1cc(-c2cccc(F)c2)sc1C(=O)N[C@H]1CCCNC1` [AZD 7762 hydrochloride], the “lowest phenotypically active concentration” value rises from at most 0.3 µM to 1 µM.

Compared with `O=C(O)c1ccc(Nc2ncc3c(n2)-c2ccc(Cl)cc2C(c2c(F)cccc2F)=NC3)cc1`, `C=CC(=O)Nc1cccc(Nc2nc(Nc3ccc(OCCOC)cc3)ncc2F)c1` is 3-fold lower in “lowest phenotypically active concentration” value: 9 µM for the first, 3 µM for the second.

Compared with `COc1ccc(S(=O)(=O)N(C(C)=O)c2ccccc2/C=C/c2cc[n+]([O-])cc2)cc1`, `CON(C)C(=O)N1N=C(c2cc(F)ccc2F)S[C@@]1(CCCN)c1ccccc1` [ARRY 520 trifluoroacetate] is lower in “lowest phenotypically active concentration” value: 3 µM for the first, at most 0.3 µM for the second.

Going from `CC(C)(C)Nc1nc(Nc2ccc(C(N)=O)cc2)cc(N)c1C#N` to `COc1cc2nc(-c3cc(F)ccc3O)nc(N[C@@H]3CNC[C@H]3C(C)(C)O)c2cc1OC`, the “lowest phenotypically active concentration” value falls from 3 µM to 1 µM (3-fold).

Compared with `c1ccc2c(c1)Cc1c(Nc3ccc4c(c3)OCCO4)n[nH]c1-2`, `CN1c2ccccc2C(=O)N2CCc3c([nH]c4ccccc34)[C@H]21` [Evodiamine] is 3-fold lower in “lowest phenotypically active concentration” value: 3 µM for the first, 1 µM for the second.

Compared with `Cc1c(NC(=O)OC[C@@H]2COCCN2)cn2ncnc(Nc3ccc4c(cnn4Cc4cccc(F)c4)c3)c12`, `COc1c(Nc2cc(C)[nH]n2)nc(Sc2ccc(S(=O)(=O)Cc3cccc([N+](=O)[O-])c3F)cc2F)nc1N1CCOCC1` [Centrinone] is 3-fold lower in “lowest phenotypically active concentration” value: 9 µM for the first, 3 µM for the second.

`COc1cc2c(NC3CCN(C(C)C)CC3)nc(N3CCC(F)(F)CC3)nc2cc1OCCCN1CCCC1` and `COc1cc(C(=O)NC2CCN(C)CC2)c(F)cc1Nc1ncc2c(n1)N(C1CCCC1)CC(F)(F)C(=O)N2C` [TAK 960 hydrochloride] cannot be ordered by “lowest phenotypically active concentration” value: at most 0.3 µM for the first, at most 0.3 µM for the second.

`CC(=O)c1c(C)c2cnc(Nc3ccc(N4CCNCC4)cn3)nc2n(C2CCCC2)c1=O` and `COc1cc(N2CCC(N3CCN(C)CC3)CC2)ccc1Nc1ncnc(Nc2ccccc2S(=O)(=O)C(C)C)n1` are the same in “lowest phenotypically active concentration” value: 9 µM for the first, 9 µM for the second.

`CO[C@H]1C=CC=C(C)C(=O)NC2=CC(=O)C(NCCN(C)C)=C(C[C@@H](C)C[C@H](OC)[C@H](O)[C@@H](C)C=C(C)[C@@H]1OC(N)=O)C2=O` [17-DMAG hydrochloride] and `CC[C@]1(O)C[C@@H]2CN(CCc3c([nH]c4ccccc34)[C@@](C(=O)OC)(c3cc4c(cc3OC)N(C=O)[C@H]3[C@@](O)(C(=O)OC)[C@H](OC(C)=O)[C@]5(CC)C=CCN6CC[C@]43[C@@H]65)C2)C1` [vincristine] cannot be ordered by “lowest phenotypically active concentration” value: at most 0.3 µM for the first, at most 0.3 µM for the second.

First: Cc1noc(C)c1-c1cc(O)cc(C(O)c2ccccc2)c1 (centres undefined)
Second: COc1cc2c(cc1-c1c(C)noc1C)ncc1[nH]c(=O)n([C@H](C)c3ccccn3)c12 [I-BET 151 dihydrochloride]
The “lowest phenotypically active concentration” value of the first is 3-fold lower: 1 µM for the first, 3 µM for the second.

First: O=C(Nc1ccc(-c2ccnc(Nc3ccc(N4CCOCC4)cc3)n2)cc1)[C@@H]1CCCN1
Second: C[C@H]1COCCN1c1cc(C2(S(=O)(=O)C3CC3)CC2)nc(-c2ccc(NC(=S)NCCO)cc2)n1
The “lowest phenotypically active concentration” value of the first is higher: 3 µM for the first, at most 0.3 µM for the second.

`NC1(C(=O)N[C@@H](CCO)c2ccc(Cl)cc2)CCN(c2ncnc3[nH]ccc23)CC1` and `Fc1ccccc1CNCc1ccc(-c2ccnc3[nH]ccc23)cc1` [OXA 06 dihydrochloride] are the same in “lowest phenotypically active concentration” value: 1 µM for the first, 1 µM for the second.

Compared with `Cc1c[nH]c2nccc(Oc3c(F)cc(Nc4cc(Cl)nc(N)n4)cc3F)c12`, `N#Cc1c(C2CCNCC2)cc(-c2c(O)cccc2OCC2CC2)nc1N` is higher in “lowest phenotypically active concentration” value: at most 0.3 µM for the first, 9 µM for the second.

`C[C@H]1[C@H]2CC[C@H]3[C@@H]4CC=C5C[C@@H](N(C)C)CC[C@]5(C)[C@H]4CC[C@]23CN1C` [Conessine] and `COc1cc(/C=C/c2ccc(OC)cc2OC)cc(OC)c1` are the same in “lowest phenotypically active concentration” value: 1 µM for the first, 1 µM for the second.

With `CC[C@H](CO)Nc1nc(NCc2ccc(-c3ccccn3)cc2)c2ncn(C(C)C)c2n1` the “lowest phenotypically active concentration” value was at most 0.3 µM.
